Experimental data taken from ChEMBL document CHEMBL1961873, “Compounds: GSK PKIS; Assays: Nanosyn kinase panel” (2012).

Legend:
[1] = molecular target: High affinity nerve growth factor receptor (Homo sapiens) (UniProt P04629); conditions: at 1 µM;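 also: each value is the mean percent inhibition of TRKA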
[2] = molecular target: BDNF/NT-3 growth factors receptor (Homo sapiens) (UniProt Q16620); conditions: at 0.1 µM
[3] = molecular target: BDNF/NT-3 growth factors receptor (Homo sapiens) (UniProt Q16620); conditions: at 1 µM
[4] = molecular target: NT-3 growth factor receptor (Homo sapiens) (UniProt Q16288); conditions: at 0.1 µM
Sequence of NT-3 growth factor receptor (Homo sapiens) (Q16288 32-839 limits assumed): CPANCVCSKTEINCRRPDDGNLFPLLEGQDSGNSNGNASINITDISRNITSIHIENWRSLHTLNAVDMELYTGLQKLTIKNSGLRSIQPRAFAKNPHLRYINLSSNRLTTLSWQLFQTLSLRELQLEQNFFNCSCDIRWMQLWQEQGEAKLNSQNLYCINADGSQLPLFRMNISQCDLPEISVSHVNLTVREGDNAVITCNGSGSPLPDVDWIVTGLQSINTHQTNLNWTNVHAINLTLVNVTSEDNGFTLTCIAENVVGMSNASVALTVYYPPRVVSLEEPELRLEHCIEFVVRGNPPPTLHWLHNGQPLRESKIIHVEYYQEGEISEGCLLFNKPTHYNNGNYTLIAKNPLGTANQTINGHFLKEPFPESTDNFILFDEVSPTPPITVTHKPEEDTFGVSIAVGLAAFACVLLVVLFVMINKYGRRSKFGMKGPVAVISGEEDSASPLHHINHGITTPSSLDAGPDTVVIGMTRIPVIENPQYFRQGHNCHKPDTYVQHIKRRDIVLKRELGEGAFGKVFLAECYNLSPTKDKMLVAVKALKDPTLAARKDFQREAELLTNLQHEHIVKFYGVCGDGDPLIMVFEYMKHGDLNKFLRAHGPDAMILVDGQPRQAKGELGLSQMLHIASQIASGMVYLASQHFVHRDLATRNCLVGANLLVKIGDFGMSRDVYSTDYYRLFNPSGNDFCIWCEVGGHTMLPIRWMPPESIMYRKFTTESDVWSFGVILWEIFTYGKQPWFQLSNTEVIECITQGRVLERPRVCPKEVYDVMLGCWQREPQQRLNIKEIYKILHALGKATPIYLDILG

[5] = molecular target: NT-3 growth factor receptor (Homo sapiens) (UniProt Q16288); conditions: at 1 µM
[6] = molecular target: T1, Tyrosine-protein kinase TXK (Homo sapiens) (UniProt P42681); conditions: at 0.1 µM
T1 sequence (whole entry): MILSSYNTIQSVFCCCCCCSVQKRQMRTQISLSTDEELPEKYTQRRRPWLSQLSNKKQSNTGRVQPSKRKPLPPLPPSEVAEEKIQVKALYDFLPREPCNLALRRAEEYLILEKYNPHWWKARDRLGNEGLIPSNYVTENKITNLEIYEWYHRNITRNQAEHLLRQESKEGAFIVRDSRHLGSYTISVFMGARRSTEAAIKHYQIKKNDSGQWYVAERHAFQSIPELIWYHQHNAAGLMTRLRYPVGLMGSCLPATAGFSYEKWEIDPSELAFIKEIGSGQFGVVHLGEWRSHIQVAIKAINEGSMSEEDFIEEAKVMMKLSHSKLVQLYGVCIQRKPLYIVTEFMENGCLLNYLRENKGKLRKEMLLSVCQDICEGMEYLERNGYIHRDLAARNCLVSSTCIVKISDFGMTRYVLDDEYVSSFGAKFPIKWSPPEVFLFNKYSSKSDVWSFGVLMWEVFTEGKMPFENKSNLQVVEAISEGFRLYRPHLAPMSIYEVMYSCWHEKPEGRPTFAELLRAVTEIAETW

[7] = molecular target: T1, Tyrosine-protein kinase TXK (Homo sapiens); conditions: at 1 µM
[8] = molecular target: Non-receptor tyrosine-protein kinase TYK2 (Homo sapiens) (UniProt P29597); conditions: at 0.1 µM;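 also: each value is a mean of the inhibition readings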
Sequence of Non-receptor tyrosine-protein kinase TYK2 (Homo sapiens) (P29597 whole entry): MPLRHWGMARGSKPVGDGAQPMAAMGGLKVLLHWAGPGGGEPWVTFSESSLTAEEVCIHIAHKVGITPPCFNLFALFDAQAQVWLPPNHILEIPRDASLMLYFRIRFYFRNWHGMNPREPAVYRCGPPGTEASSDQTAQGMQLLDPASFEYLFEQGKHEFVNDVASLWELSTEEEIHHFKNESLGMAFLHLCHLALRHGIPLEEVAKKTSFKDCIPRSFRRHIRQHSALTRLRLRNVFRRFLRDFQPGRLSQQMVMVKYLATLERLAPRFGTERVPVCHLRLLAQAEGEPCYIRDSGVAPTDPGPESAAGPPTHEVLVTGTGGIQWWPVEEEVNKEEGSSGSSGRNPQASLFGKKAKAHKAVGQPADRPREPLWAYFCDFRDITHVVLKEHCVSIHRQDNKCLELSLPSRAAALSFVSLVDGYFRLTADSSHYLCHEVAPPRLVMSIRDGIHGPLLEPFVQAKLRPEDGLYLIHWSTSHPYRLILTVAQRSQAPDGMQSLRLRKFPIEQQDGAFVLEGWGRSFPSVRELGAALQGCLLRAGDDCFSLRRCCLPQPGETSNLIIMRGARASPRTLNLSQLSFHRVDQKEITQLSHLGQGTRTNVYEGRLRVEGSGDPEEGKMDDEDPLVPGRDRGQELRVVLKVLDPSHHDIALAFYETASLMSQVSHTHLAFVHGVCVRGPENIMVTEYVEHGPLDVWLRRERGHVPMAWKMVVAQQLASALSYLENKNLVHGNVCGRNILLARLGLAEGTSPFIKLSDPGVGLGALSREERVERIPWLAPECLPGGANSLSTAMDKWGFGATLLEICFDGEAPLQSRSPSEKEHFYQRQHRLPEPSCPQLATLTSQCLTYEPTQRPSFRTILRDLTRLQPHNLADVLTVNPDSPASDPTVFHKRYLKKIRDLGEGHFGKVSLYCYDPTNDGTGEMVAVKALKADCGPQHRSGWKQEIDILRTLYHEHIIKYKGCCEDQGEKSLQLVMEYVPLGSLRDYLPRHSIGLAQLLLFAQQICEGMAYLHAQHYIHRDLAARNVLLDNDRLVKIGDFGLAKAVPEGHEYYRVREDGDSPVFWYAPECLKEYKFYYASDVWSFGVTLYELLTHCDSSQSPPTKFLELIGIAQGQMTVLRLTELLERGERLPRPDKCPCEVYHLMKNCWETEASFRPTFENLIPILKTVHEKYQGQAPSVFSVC

[9] = molecular target: T2, Dual specificity protein kinase TTK (Homo sapiens) (UniProt P33981); conditions: at 1 µM;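 also: reported figures are mean TTK inhibition at 1 µM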
T2 sequence (whole entry): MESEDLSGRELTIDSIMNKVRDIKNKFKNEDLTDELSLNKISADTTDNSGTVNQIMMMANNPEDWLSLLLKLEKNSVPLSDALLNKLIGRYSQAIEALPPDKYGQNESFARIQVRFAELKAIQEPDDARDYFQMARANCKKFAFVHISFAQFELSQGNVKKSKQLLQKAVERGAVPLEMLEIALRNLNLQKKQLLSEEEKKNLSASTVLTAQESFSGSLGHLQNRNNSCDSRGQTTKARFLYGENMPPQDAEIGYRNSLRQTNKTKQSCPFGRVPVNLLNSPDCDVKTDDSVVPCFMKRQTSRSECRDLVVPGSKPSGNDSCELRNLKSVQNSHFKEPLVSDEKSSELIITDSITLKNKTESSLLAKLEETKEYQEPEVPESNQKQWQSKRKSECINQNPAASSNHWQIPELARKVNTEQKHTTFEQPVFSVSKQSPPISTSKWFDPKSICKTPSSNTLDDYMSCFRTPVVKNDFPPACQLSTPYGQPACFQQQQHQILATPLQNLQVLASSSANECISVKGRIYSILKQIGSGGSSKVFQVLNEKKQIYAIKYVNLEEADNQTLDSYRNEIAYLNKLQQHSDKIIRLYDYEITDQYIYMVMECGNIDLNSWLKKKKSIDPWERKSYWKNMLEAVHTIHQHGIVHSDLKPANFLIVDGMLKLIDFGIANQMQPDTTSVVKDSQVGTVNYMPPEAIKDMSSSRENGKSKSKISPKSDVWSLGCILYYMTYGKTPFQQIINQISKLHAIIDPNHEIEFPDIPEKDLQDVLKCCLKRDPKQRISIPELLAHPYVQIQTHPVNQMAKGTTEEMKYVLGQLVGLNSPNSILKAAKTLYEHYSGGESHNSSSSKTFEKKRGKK

[10] = molecular target: T3, Aurora kinase A (Homo sapiens) (UniProt O14965); conditions: at 0.1 µM;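 also: each reported value is a mean percent inhibition of Aurora-A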
T3 sequence (whole entry): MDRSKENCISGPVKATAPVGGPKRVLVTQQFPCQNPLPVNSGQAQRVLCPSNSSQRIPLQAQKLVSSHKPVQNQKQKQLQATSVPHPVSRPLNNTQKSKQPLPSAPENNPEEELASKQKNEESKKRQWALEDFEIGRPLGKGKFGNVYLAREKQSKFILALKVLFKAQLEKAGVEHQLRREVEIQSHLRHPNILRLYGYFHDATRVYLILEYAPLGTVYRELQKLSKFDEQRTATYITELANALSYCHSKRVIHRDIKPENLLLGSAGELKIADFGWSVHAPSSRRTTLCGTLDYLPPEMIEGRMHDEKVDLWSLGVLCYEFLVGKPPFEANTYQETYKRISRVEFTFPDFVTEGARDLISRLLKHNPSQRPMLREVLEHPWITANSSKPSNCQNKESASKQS

Sequence of BDNF/NT-3 growth factors receptor (Homo sapiens) (Q16620 32-822 limits assumed): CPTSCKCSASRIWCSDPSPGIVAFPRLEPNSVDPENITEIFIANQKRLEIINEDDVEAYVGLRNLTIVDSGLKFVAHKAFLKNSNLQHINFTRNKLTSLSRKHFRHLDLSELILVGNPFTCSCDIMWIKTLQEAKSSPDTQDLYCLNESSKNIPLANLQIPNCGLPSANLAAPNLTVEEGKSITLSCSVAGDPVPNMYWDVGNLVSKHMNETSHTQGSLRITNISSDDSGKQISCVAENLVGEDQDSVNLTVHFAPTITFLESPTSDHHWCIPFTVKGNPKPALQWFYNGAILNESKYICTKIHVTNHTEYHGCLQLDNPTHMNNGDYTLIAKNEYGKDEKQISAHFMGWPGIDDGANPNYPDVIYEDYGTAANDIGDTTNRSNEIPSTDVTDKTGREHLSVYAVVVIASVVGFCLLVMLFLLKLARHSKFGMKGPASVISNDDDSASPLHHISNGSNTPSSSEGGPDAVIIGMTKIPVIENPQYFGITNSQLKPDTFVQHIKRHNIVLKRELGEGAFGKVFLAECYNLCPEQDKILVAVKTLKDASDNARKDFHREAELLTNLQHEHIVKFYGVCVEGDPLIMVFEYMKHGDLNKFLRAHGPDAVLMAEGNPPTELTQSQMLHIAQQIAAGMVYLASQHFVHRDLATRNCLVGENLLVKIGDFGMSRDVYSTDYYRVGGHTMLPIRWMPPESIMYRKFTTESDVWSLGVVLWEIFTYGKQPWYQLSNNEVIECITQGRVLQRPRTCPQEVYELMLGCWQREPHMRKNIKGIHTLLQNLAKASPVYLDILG
Sequence of High affinity nerve growth factor receptor (Homo sapiens) (P04629 33-796 limits assumed): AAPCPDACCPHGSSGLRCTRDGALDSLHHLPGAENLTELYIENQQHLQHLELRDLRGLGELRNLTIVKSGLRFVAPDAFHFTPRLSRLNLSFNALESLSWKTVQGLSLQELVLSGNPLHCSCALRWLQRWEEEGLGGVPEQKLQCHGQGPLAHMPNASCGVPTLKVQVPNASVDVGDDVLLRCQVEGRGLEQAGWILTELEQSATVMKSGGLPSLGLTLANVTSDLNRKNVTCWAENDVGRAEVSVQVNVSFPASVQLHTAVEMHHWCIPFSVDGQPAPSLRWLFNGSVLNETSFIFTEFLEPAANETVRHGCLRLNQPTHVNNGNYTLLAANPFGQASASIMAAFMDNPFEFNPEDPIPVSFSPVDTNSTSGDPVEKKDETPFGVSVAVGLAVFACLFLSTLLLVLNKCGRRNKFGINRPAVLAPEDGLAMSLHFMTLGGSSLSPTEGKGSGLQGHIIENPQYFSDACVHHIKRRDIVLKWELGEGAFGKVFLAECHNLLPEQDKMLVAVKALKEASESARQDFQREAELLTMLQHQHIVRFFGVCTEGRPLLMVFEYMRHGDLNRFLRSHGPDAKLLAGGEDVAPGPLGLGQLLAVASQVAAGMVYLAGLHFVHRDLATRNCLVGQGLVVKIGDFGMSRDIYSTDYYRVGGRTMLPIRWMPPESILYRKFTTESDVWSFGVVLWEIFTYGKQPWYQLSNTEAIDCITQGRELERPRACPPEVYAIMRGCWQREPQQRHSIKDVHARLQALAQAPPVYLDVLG

| SMILES | inhibition [1] [%] | inhibition [2] [%] | inhibition [3] [%] | inhibition [4] [%] | inhibition [5] [%] | inhibition [6] [%] | inhibition [7] [%] | inhibition [8] [%] | inhibition [9] [%] | inhibition [10] [%] |
| --- | --- | --- | --- | --- | --- | --- | --- | --- | --- | --- |
| O=C1Nc2ccc(C(=O)c3ccco3)cc2C1=Cc1cc(Cl)c(O)c(Cl)c1 | 21 | 5.68 | 29.1 | 9.19 | 47.1 | 3.45 | 11.2 | -3.77 | 21.9 | 7.35 |
| O=C1NC(=O)C(c2ccc(Cl)cc2)=C1Nc1ccc(Cl)c(C(=O)O)c1 | 0.46 | 1.23 | 0.65 | -1.8 | -0.55 | -0.87 | 1.12 | 0.04 | -3.54 | -3.12 |
| CS(=O)(=O)CCNCc1nc(-c2ccc3ncnc(Nc4ccc(F)c(Cl)c4)c3c2)cs1 | 1.47 | 0.48 | 4.21 | 1.55 | 2.39 | 3.78 | 15.9 | -3.38 | 6.34 | 1.71 |
| N#Cc1c(NC(=O)c2cccc3ccccc23)sc2c1CCCC2 | 1.26 | 2.03 | 2.36 | 2.33 | 2.63 | 2.34 | 4.42 | -0.41 | 0.69 | 2.42 |
| c1cnn2ncc(-c3ccnc(Nc4ccc5c(c4)OCCO5)n3)c2c1 | 9.5 | 5.33 | 18.1 | 5.54 | 21.3 | 4.21 | 17.6 | -1.73 | 35 | 9.49 |
| Cc1nn(C)c2cc(N(C)c3ccnc(Nc4cccc(S(N)(=O)=O)c4)n3)ccc12 | 6.3 | 2.64 | 11.7 | 2.83 | 12.3 | 53.5 | 79.2 | -1.02 | 26.4 | 20 |
| NS(=O)(=O)c1ccc(N/N=C2\C(=O)Nc3ccc(C(=O)NCCc4c[nH]cn4)cc32)cc1 | 14.9 | 6.79 | 31.4 | 9.97 | 41.8 | 3.49 | 3.55 | -1.79 | 71.5 | 3.83 |
| O=C1NC(=O)C(c2ccccc2Cl)=C1Nc1cccc(O)c1 | 0.59 | 1.19 | 1.88 | 0.46 | 4.4 | 3.39 | 4.53 | -5.26 | -9.72 | 3.17 |
| NC(=O)c1cccc(Nc2nccc(Nc3cccc4[nH]ncc34)n2)c1 | 6.83 | 0.06 | 14.1 | 1.25 | 12.9 | 15.8 | 55.1 | 4.66 | 9.28 | 36.4 |
| Nc1nc(-c2ccccn2)c(-c2ccc3ncccc3n2)s1 | 1.12 | 2.11 | 2.56 | 1.67 | 4.07 | 2.05 | 3.04 | -3.74 | 7.95 | 2.15 |
| Nc1ncnc2occ(-c3ccc(NC(=O)Nc4cccc(C(F)(F)F)c4)cc3)c12 | 96.5 | 59.4 | 91.1 | 58.9 | 88.9 | -1.65 | 5.17 | -3.69 | 18.1 | 9.27 |
| COc1ccc2cc(-c3c(-c4ccncc4)nc(-c4ccc([S+](C)[O-])cc4)n3C)ccc2c1 (stereo not given) | 1.74 | 0.67 | 1.15 | 0.11 | 1.86 | 1.4 | 4.06 | -2.53 | 7.86 | 3.45 |
| Fc1cccc(COc2ccc(Nc3ncnc4cc(-c5ccc[nH]5)sc34)cc2Cl)c1 | 2.72 | 2.62 | 0.88 | 2.48 | 2.41 | 2.95 | 9.57 | -1 | 10.7 | -2.74 |
| COc1cc(C=NNc2ncnc3c2cnn3-c2ccccc2)ccc1O | 14.3 | 5.2 | 33.1 | 5.23 | 34.6 | 3.66 | 5.94 | -0.09 | 10.5 | 23 |
| CNC(=O)c1cncc(/C=C/c2c(Cl)cccc2Cl)c1 | 6.89 | 2.99 | 4.39 | 2.24 | 2.7 | 5.28 | 22.7 | -2.78 | 18.3 | 0.59 |
| COc1cc(C)c(NC(=O)CN(C)C)cc1Nc1nc(Nc2cccc(F)c2C(N)=O)c2cc[nH]c2n1 | 13 | 2.25 | 1.27 | 2.83 | 4.14 | 0.4 | -0.74 | 1 | 53.5 | 2.06 |
| COc1ccccc1Nc1ncc(-c2ccccc2)o1 | 4.51 | 4.57 | 8.84 | 4.02 | 9.48 | 0.91 | 6.86 | -6.02 | 11.9 | 4.71 |

| SMILES | inhibition [1] [%] | inhibition [2] [%] | inhibition [3] [%] | inhibition [4] [%] | inhibition [5] [%] | inhibition [6] [%] | inhibition [7] [%] | inhibition [8] [%] | inhibition [9] [%] | inhibition [10] [%] |
| --- | --- | --- | --- | --- | --- | --- | --- | --- | --- | --- |
| CC(=O)Nc1cccc(C#Cc2cncnc2Nc2ccc(OCc3cccc(F)c3)c(Cl)c2)n1 | -2.48 | -1.79 | 0.05 | -0.41 | 4.04 | 0.96 | 0.46 | 4.58 | 10.8 | -0.41 |
| CS(=O)(=O)CCNCc1ccc(-c2ccc3ncnc(Nc4ccc(OCc5ccccc5)c(Cl)c4)c3c2)o1 | 4.84 | 2.92 | 2.87 | 1.98 | 2.17 | 1.26 | 1.47 | 1.67 | 6.09 | 0.56 |
| CC1=C(C(=O)Nc2ccc3[nH]ncc3c2)C(c2ccc3ccccc3c2)CC(=O)N1 (stereo not given) | 2.53 | 1.18 | 4.38 | 5.87 | 5.78 | 2.76 | 8.34 | 0.09 | -0.04 | 7.34 |
| O=C(Nc1n[nH]c2nc(-c3ccco3)c(Br)cc12)C1CC1 | 3.72 | -0.07 | 1.56 | 1.75 | 4.33 | 2.71 | 5.55 | -1.26 | -3.66 | 2.52 |
| Cc1ccc(C(=O)NC2CCCCC2)cc1-c1ccc(C(=O)NCC2CC2)cc1 | 2.19 | 0.88 | -0.15 | 0.18 | -0.57 | 4.64 | 5.63 | 1.37 | 8.51 | 4.04 |
| CCCN1CCC=C(c2ccc(Nc3nc(Nc4ccccc4C(N)=O)c4cc[nH]c4n3)c(C)c2)C1 | 6.59 | 3.01 | 6.47 | 2.46 | 3.13 | 6.59 | 13.1 | -5.21 | 70.7 | 6.15 |
| O=C1NC(=O)C(N2CCc3ccccc32)=C1c1ccc(Cl)cc1 | 3.04 | 3.69 | 7 | 2.99 | 4.89 | 5.42 | 8.99 | -4.08 | 2.25 | 2.79 |
| COC(=O)Nc1nc2cc(Oc3cccc(NC(=O)Nc4cc(C(F)(F)F)ccc4F)c3)ccc2[nH]1 | -0.96 | -0.54 | 2.43 | -0.83 | 5.81 | 2.14 | 2.8 | 1.53 | 0.75 | 1.04 |
| CCn1c(-c2nonc2N)nc2cnc(Oc3cccc(NC(=O)c4ccc(OCCN5CCOCC5)cc4)c3)cc21 | -0.09 | 3.18 | 0.84 | 2.85 | 2.49 | 5.3 | 5.82 | -1.13 | 10.2 | 6.07 |
| COc1cc2ncn(-c3cc(O[C@@H](C)c4ccccc4Cl)c(C(N)=O)s3)c2cc1OC | 6.09 | 5.59 | 18.6 | 6.76 | 32.5 | -1.39 | 5.82 | -2.87 | 9.98 | 4.95 |
| CC(C)=Cc1cccc2c1/C(=N/Nc1ccc(S(N)(=O)=O)cc1)C(=O)N2 | 51.5 | 22.4 | 75.3 | 23.6 | 77.2 | 3.64 | 12.9 | 3.75 | 51.7 | 25.6 |
| COc1cc2ncn(-c3cc(OCc4ccccc4C(F)(F)F)c(C(N)=O)s3)c2cc1OC | 5.01 | 6.06 | 10.2 | 5.07 | 10.4 | -5.47 | 2.84 | -1.61 | 10.1 | 1.39 |
| COc1cc2ncn(-c3cc(OCc4ccccc4Cl)c(C(N)=O)s3)c2cc1OC | 2.92 | 2.11 | 13.7 | 3.13 | 20.4 | 2.99 | 13.2 | 2.29 | 0.54 | 1.9 |
| NCc1ccc(-c2nc(-c3ccc(Cl)c(O)c3)c(-c3ccncc3)[nH]2)cc1 | -1.42 | -0.05 | 0.73 | -0.91 | 1.61 | 18.9 | 61.1 | 1.75 | 7.44 | 1.53 |
| CCn1c(-c2nonc2N)nc2c(N3CCCC3)nccc21 | 0.75 | -0.07 | 0.49 | -0.45 | -0.34 | -0.75 | -2.21 | 2.25 | -1.76 | -1.86 |
| CCc1cccc(NC(=O)Nc2ccc(Oc3ccc4nc(NC(=O)OC)[nH]c4c3)cc2)c1 | 43.7 | 21.4 | 30.7 | 20.4 | 30.3 | 2.03 | 5.13 | -5.85 | 6.45 | 2.16 |
